Screening data deposited in PubChem by National Center for Advancing Translational Sciences (NCATS).
Shown is part of a subset that was picked to be rich in hits.
KDM5B inhibitor – inhibitors of human KDM5B histone demethylase | actives 2.6% (n = 220,000) | AID 1347165 | Q9UGL1 | Potency, µM (doses to about 57.7 µM), most hits filed as inhibitors | KDM5B demethylase, FDH-coupled NADH fluorescence (FDH is formaldehyde dehydrogenase); active = well fitted inhibition curve with a large enough effect; also: 0% is about no effect; nearly all actives have a fitted effect of over 70% in size
Target sequence (Q9UGL1 whole entry, looked up): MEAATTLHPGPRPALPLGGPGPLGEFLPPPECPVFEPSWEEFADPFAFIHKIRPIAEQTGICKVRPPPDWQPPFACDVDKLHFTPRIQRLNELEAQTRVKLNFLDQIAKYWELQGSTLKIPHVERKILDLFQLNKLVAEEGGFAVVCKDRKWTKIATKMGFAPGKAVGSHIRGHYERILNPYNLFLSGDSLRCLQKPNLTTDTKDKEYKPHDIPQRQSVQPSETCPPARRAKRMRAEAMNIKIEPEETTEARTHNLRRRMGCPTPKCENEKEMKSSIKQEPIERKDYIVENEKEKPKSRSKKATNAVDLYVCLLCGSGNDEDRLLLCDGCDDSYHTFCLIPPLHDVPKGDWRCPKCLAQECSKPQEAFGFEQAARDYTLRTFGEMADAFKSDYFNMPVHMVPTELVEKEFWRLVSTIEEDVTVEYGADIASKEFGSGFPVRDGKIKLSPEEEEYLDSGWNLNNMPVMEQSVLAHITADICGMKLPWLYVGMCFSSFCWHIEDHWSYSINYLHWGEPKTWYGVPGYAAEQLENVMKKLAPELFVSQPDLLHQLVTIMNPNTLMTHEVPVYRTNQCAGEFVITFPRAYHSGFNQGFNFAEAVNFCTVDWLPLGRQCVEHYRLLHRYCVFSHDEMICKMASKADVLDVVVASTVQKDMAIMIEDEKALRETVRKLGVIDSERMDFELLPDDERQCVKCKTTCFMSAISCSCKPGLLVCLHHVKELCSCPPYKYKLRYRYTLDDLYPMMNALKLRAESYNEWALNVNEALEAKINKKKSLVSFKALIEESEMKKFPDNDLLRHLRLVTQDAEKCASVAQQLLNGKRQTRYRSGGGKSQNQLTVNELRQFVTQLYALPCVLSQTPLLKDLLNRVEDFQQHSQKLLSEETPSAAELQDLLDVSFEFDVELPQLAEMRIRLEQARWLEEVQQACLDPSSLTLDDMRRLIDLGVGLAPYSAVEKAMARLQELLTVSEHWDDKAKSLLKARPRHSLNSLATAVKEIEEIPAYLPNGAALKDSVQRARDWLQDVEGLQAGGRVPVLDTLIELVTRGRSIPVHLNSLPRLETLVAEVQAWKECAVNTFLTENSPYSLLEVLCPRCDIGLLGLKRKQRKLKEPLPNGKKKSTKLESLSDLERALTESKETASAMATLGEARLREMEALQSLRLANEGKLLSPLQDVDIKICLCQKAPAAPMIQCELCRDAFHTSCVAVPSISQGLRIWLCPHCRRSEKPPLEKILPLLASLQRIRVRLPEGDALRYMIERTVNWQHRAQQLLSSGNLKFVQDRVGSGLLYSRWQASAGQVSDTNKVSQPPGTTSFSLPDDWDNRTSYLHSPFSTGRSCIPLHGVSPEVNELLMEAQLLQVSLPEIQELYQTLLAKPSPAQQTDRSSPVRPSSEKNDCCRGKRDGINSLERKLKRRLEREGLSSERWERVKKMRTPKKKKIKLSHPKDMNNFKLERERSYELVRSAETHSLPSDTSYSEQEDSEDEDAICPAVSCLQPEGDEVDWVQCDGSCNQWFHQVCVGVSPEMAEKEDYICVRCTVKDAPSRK
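Here, H3K4me3 peptide (12.5 µM in substrate mix) is demethylated by KDM5BΔAP, 200 nM final, after 10 min compound exposure. Formaldehyde product is coupled through FDH (0.25 U/mL in mix) to NADH fluorescence; 30-min ΔRFU feeds dose-response curves.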
Numbers without * were called inactive; i = inactive; ! = not confirmed by another sample. Potency is read from the fitted curve at half-maximal effect.

SMILES	KDM5B inhibitor
CCNC(=O)N1CCOC(CN(CC(C)C)C(=O)c2cccc(OC)c2)C1 (centres undefined)	i
COc1cccc(NC(=O)c2cc3c(N4CCSCC4)nc(C)cn3n2)c1	28.2µM*
COc1cccc(N2C(=O)NC(=NC3CCCCC3)C23CCCN(Cc2ccsc2)C3)c1 (centres undefined)	i
COCCNC(=O)CCCN1C(=O)COc2ccc(C(=O)COc3ccc(C)cc3C)cc21	i
CN1C(=O)c2cccn2CC1CNC(=O)c1n[nH]c(=O)c2ccccc12 (centres undefined)	i
Nc1nc(-c2ccc(Cl)cc2)nn1C(=O)c1ccc(Cl)cc1	i
Cc1ccc(F)cc1S(=O)(=O)N[C@@H]1CN(c2ncccn2)C[C@H]1CN(C)C	25.1µM*
Cc1ccc([C@@H]2CN(C(=O)c3c(-c4ccccc4)noc3C)C[C@H]2N(C)C)cc1	i
CCCCNC(=O)Cc1csc2nc(C)c(-c3cc(C)n(-c4ccc(F)cc4)n3)c(=O)n12	28.2µM*
COc1ccccc1C(=O)N1CCC2(CC1)CC(c1cccnc1)=NO2	i
COc1ccccc1CN1CCCC(CN(CCN(C)C)C(=O)c2cccnc2)C1 (centres undefined)	i
Clc1ccccc1N/N=C/C(Br)=C/c1ccccc1	i
O=C(c1ccc(Br)cc1)N1CCc2[nH]nc(C(=O)N3CCOCC3)c2C1	i
CC(C)CCN1CCN(C(=O)c2cccc(C#N)c2)CC1	i
Cc1noc(C)c1-c1cc2cc(CN(C)C)oc2c(NCc2cccnc2)n1	i
COc1ccccc1CC(=O)NC1CCCC1	i
Cn1ccc2c(C(=O)NCc3cccnc3)nc(-c3cccc(F)c3)cc21	22.4µM*
COc1ccccc1CC(=O)N1CCc2c(nc3cc[nH]n3c2=O)C1	28.2µM*
Cc1ccccc1CNC(=O)COc1ccc(-c2nc(C(C)C)no2)cc1	i
COc1ccc(CNC(=O)Cn2ccn3nc(-c4ccc5c(c4)OCO5)cc3c2=O)cc1	i
O=c1c2c(CO)c(-c3ccc(F)cc3)nn2ccn1Cc1cccc(F)c1	i
COc1ccccc1CNC(=O)[C@H]1CN(C(C)C)C[C@H]1C(=O)O	i
Cc1cc(C(=O)N2CCc3nnc([C@@H]4C[C@@H](O)CN4C)n3CC2)n(C)n1	i
Cc1ccc(C)c(NC(=O)Nc2ccc(-c3cn4cccnc4n3)cc2)c1	i
COc1ccc(-c2nc3nccc(-c4ccsc4)n3n2)c(OC)c1	17.8µM*
SMILES	KDM5B inhibitor
O=C(Nc1nn(Cc2ccccc2)c2cccc(N3CCOCC3)c12)c1ccncc1	i
CC(C)N1CC[C@@H]2[C@H]1C(=O)NC[C@H](CCC(=O)N1CCN(c3ccccn3)CC1)N2C	31.6µM*
Clc1cccc(Nc2cnc3ccc(N4CCOCC4)nn23)c1	31.6µM*
O=C(NC1CCCN(c2cc(-c3ccc(F)cc3)[nH]n2)C1)c1cc(Cl)ccc1F (centres undefined)	i
CCn1nccc1C(=O)NCCC1CCN(C(=O)Nc2ccc(C)cc2)CC1	i
COC[C@@H]1CN(C(=O)c2ncccc2C)C[C@H]1c1nc(C2CC2)no1	i
Cc1ccsc1C(=O)N1CCC(n2cc(-c3nc(C(C)C)no3)nn2)CC1	i
COCc1nc2nccc(-c3ccc4c(c3)CC(C)O4)n2n1 (centres undefined)	28.2µM*
CCCNC(=O)c1cc(-c2cccnc2)nc2ccccc12	i
CN1CCN(c2ccc3ncc(Nc4ccc5c(c4)OCCO5)n3n2)CC1	i
Cc1cccc(C)c1-c1nc(C(=O)N2CCC(C#N)CC2)n2ccccc12	100µM*
Cn1nc(C(=O)N2CCC3(CCCNC3)C2)c2ccccc21 (centres undefined)	i
Cn1nc(-c2nc(C3CCOC3)no2)cc1-c1ccccc1 (centres undefined)	i
CCc1cc(C(=O)O)c2c(c1)C(C)CC(C)(C)N2 (centres undefined)	i
O=C(Nc1ccccc1)NC1CCN(c2nc3ncccc3o2)CC1	25.1µM*!
Cc1ccc(-n2cccc2CC(=O)NCC(C)C)cc1	i
CCCn1c(C)cc(C(=O)CSc2nc3cc(S(N)(=O)=O)ccc3n2CC)c1C	i
Cc1ncsc1C(=O)NC(C)c1ccc(Cl)s1 (centres undefined)	i
CC(=O)N1CCC(C(=O)NC(c2cccs2)C(C)C)CC1 (centres undefined)	i
Cn1ccc2c(C(=O)NCc3cccnc3)nc(-c3ccncc3)cc21	i
Oc1c(C(c2ccccc2)N2CCCCC2)sc2nc(-c3ccco3)nn12 (centres undefined)	i
Cc1cc(NC(=O)COC(=O)c2nc(-c3ccccc3)oc2C)ccc1N1CCCC1	i
c1cc(-c2cc3c(ccn3Cc3ccncc3)c(N3CCOCC3)n2)c2[nH]ncc2c1	25.1µM*
O=C(Nc1ccc(F)cc1)c1ccc2c(c1)CCC2	i
O=C(NCc1cccs1)c1ccccn1	i
SMILES	KDM5B inhibitor
Cc1ccc(N2CCN(c3nc4ccccc4n4nnnc34)CC2)c(C)c1	i
COc1ccc(C(=O)N2CCN(c3cc(C(F)(F)F)ncn3)CC2)cc1F	i
O=C(NC1CC1)c1ccc2nnc(C3CC3)n2c1	100µM*
OCc1cc(CC2(NCC3CC3)COC2)no1	i
CCc1nncn1C1CCN(S(=O)(=O)c2cc(F)ccc2C)CC1	i
COCCNC(=O)[C@H]1C[C@H](Oc2ccccc2)CN1Cc1ccc2[nH]ccc2c1	i
O=C(CC1CCCCC1)N1CCC2(CC1)CC(N1CCN(c3ccccn3)CC1)CCO2 (centres undefined)	i
c1ccc(CCNc2ncncc2-c2nc(-c3ccccc3)no2)cc1	35.5µM*
COc1ccc2c(c1)CCN=C2C[C@H]1CN(C(=O)Cc2cccs2)CC[C@H]1CC(=O)O	35.5µM*
CCOc1cc(=O)n2c(c1C(=O)Nc1ccc3c(c1)OCO3)CCCC2	i
Cc1[nH]c(-c2ccccc2)nc1C(=O)N[C@H](c1cnn(C)c1)C1CC(O)C1 (some centres undefined)	i
CCOc1ccccc1/C=N/O	i
Cc1ccc(CS(=O)Cc2ccc(F)cc2Cl)cc1 (centres undefined)	i
COC(=O)CN(C)Cc1cn(-c2ccc(C)cc2)nc1-c1cccc(C)c1	i
N#Cc1cccc(N2CCC3(CC(=O)NC3=O)C2)n1 (centres undefined)	28.2µM*
O=C(c1ccc(F)cc1)N1C[C@@H](CO)[C@H](c2nc(C3CC3)no2)C1	i
COc1c(C)cccc1-c1nc(C2CCOC2)no1 (centres undefined)	i
O=C(Cc1cccs1)NCCc1ccc(Cl)cc1	i
CC(C)CCN1CCn2c(nnc2-c2ccccc2)C1	i
COCc1nn2c(c1-c1ccccc1)NC(=O)CC2C(=O)Nc1ccc(NC(C)=O)cc1 (centres undefined)	i
Cc1ccc(/C(COc2ccc3c(C)c(Cc4ccccc4)c(=O)oc3c2C)=N/O)cc1	i
Cc1ccccc1C(=O)N1CCN(c2oc(C3CC3)nc2C#N)CC1	i
CCOc1ccccc1CNC(=O)c1c(C)noc1-c1ccc2c(c1)OCO2	28.2µM*
Cc1cc2cc(-c3c(C)noc3C)nc(NC3CC3)c2o1	i
